Assay outcomes as filed in PubChem BioAssay.
Cruzain inh Det = cruzain (T. cruzi) inhibition with detergent; 0.43% of 200,000 active; purified cruzain, Z-FR-AMC fluorescence, 0.01% Triton; P25779; Potency, µM, most hits filed as inhibitors; AID 1478; note: nearly all actives have a fitted effect of over 40% in size
Target sequence (P25779 123-467 limits assumed): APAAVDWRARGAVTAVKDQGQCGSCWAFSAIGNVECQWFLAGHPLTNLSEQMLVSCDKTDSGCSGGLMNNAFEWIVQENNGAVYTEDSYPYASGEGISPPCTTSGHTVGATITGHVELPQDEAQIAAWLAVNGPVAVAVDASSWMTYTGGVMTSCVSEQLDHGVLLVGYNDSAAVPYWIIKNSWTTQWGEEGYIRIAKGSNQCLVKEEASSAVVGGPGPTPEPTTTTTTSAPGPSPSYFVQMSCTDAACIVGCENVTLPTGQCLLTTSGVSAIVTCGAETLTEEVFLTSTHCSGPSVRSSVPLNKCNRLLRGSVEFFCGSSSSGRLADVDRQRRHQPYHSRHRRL
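Compounds were screened in titration against cruzain (1.5 nM) with 0.01% Triton X-100 to counter colloidal aggregation. Activity was the AMC fluorescence increase over 60 s after adding 2 uM Z-FR-AMC at pH 5.5.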
Cruzain inh noDet = inhibitors of Trypanosoma cruzi cruzain without detergent; purified cruzain, Z-FR-AMC fluorescence, no detergent; 2.3% of 200,000 active; AID 1476; Potency, µM, actives largely listed as inhibitors; P25779; note: nearly all actives have a fitted effect of over 40% in size
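Purified cruzain at 1.5 nM, pre-incubated 15 min with compound at room temperature in 100 mM sodium acetate pH 5.5, 5 mM DTT, 0.00005% Triton X-100. Reaction started with 2 uM Z-FR-AMC; AMC fluorescence increase over 60 s gives rate.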
Numbers stand for hits; . = inactive; ? = inconclusive. Most compounds without a hit are left out; they make up all but 2.4% or so of the library. Calls come from the whole dose curve; as a rule, active = well fitted curve in the direction sought with a large enough effect; inconclusive = small, poorly fitted or top-dose-only effect, or another doubt; inactive = no such curve, though single readings can be large; an effect the other way counts as inactive or inconclusive.

SMILES	Cruzain inh Det	Cruzain inh noDet
O=C(Cn1cnc2ccccc2c1=O)Nc1ccc2c(c1)CCC2	.	.
CC(C)Cn1c(=O)c2sccc2n2c(CCCC(=O)NCC(C)c3ccccc3)nnc12 (configuration not stated)	.	.
O=c1c2oc3ccccc3c2n(Cc2ccccc2Cl)c(=O)n1Cc1ccc2c(c1)OCO2	.	.
CCN(c1ccccc1)c1cc(NC)[n+](C)c(C)n1	.	.
CCCNC(=O)C1CCC(Cn2c(=O)c3sccc3n(CC(=O)N(CC)CC)c2=O)CC1 (configuration not stated)	.	.
CCNc1ncc2nc(-c3cc(F)cc(F)c3)c(=O)n(C[C@H]3CCCO3)c2n1	.	.
CCc1ccc2c(CN3CCc4ccccc43)cc(=O)oc2c1	.	32µM
COc1ccc(CCNC(=O)CN2C(=O)COc3ccc(C)cc32)cc1OC	.	.
CCCC(=O)Oc1c(Sc2ccc(Cl)cc2)c(C)nn1-c1ccccc1	.	.
Cc1c(C(=O)NC(Cc2ccccc2)c2nc3ccccc3[nH]2)cccc1[N+](=O)[O-] (configuration not stated)	?	.
COc1ccc(/C=N/N2C(=O)c3ccccc3C2=O)cc1	.	.
O=C(N/N=C/c1ccc2c(c1)OCO2)C1COc2ccccc2O1 (configuration not stated)	.	.
Cc1ccc(C)c(NC(=O)C2CCN(c3nn4c(=O)cc(C)nc4s3)CC2)c1	.	.
O=C(O)c1ccc(NS(=O)(=O)c2ccsc2C(=O)O)cc1	.	.
COc1cc(Nc2nc(SCc3cccc(Cl)c3)nc3ccccc23)cc(OC)c1	.	20µM
CC(C)(C)C(=O)Nc1nc2c(s1)COc1ccccc1-2	.	.
CCCCSc1nnc2c(n1)[nH]c1ccccc12	.	25µM
N#CC1=C(N)Oc2n[nH]c(-c3cccs3)c2C1c1ccoc1 (configuration not stated)	.	.
COc1cc(Cl)c(S(=O)(=O)N2CCN(c3c(C)cccc3C)CC2)cc1Cl	.	20µM
COc1cccc(NC(=O)/C(C#N)=C/c2c(C)n(Cc3ccc(Cl)cc3)c3ccccc23)c1	.	6.31µM
Cc1sc2c(c1C)c(=O)n(-c1ccc(Cl)cc1)c(=O)n2Cc1cc(=O)n2cc(Br)ccc2n1	.	.
CCOC(=O)c1c(S(=O)(=O)N2CCCC(C(=O)NCc3ccc(Cl)cc3)C2)c(C)n(C)c1C (configuration not stated)	.	?
CC(C)[C@H]1COC(c2cccc([N+](=O)[O-])c2)=N1	.	.
O=C(NCc1ccc2c(c1)OCO2)c1cccc(C(=O)NCc2ccc3c(c2)OCO3)c1	.	.
CCCCSc1nc2c(cnn2-c2ccc(C)c(C)c2)c(=O)[nH]1	.	20µM
SMILES	Cruzain inh Det	Cruzain inh noDet
Cc1c(/C=C(\C#N)c2nn(-c3ccccc3)c(N)c2C#N)c2ccccc2n1Cc1ccc(F)cc1	.	4µM
Cc1cc(/C=C2/C(=O)NN(c3ccccc3)C2=O)c(C)n1-c1cccc(O)c1	.	25µM
COc1ccc(CCNC(=O)CN2C(=O)COc3ccc(S(=O)(=O)N4CCCCCC4)cc32)cc1OC	.	.
CC(=O)Nc1ccc(C2Sc3ccccc3NC3=C2C(=O)c2ccccc23)cc1 (configuration not stated)	.	.
CCCCC(=O)Nc1nnc(S(=O)(=O)N(C)Cc2ccc(Cl)cc2)s1	.	.
Cc1nc2nc(-c3ccccc3)cc(=O)n2[nH]1	.	.
Cc1cccc(OCC(=O)Nc2nc3ccc([N+](=O)[O-])cc3s2)c1	.	?
CCOC(=O)c1sc(NC(=O)CSc2nc(-c3ccco3)cc(C(F)(F)F)n2)c(C(=O)OC)c1C	.	.
O=C(CCC1CCCC1)N1CCc2c([nH]c3ccccc23)C1c1ccc(Cl)cc1 (configuration not stated)	.	7.94µM
O=C(c1ccco1)N1CCN(c2nc3ccccc3n3nnnc23)CC1	.	.
C[C@@]12C[C@H](O)C3[C@H](CCC4=CC(=O)CC[C@]43C)[C@H]1CC[C@@H]2c1csc(N)n1 (some centres not stated)	.	.
COCCCNC(=O)c1cc2c(=O)n3cccc(C)c3nc2n(C(C)C)c1=N	25.1µM	?
COc1ccccc1N1CCN(C(=O)c2cnn(C(C)(C)C)c2C2CCN(C(=O)OC(C)(C)C)CC2)CC1	.	?
COc1cc(NC(=O)CSc2nc(C)c(C)c(C)n2)c(C)cc1[N+](=O)[O-]	.	.
CC1CCC(NC(=O)c2ccc3c(c2)N(Cc2ccccc2)C(=O)c2ccccc2S3(=O)=O)CC1 (configuration not stated)	.	.
CN1CCN(S(=O)(=O)c2cccc(C(=O)Nc3nc(-c4ccccc4)cs3)c2)CC1	.	.
COc1cc(OC)cc(C(=O)N/N=C/c2ccc(OC)c(COc3ccc(F)cc3)c2)c1	.	.
Cc1ccc(SCc2cc(=O)[nH]c(/N=C(\N)Nc3cccc4ccccc34)n2)cc1	.	32µM
C/C(=N\NC(=O)c1ccc([N+](=O)[O-])c(C)c1)c1ccccc1Cl	.	.
O=c1[nH]c(SCc2ccccc2Cl)nc2c1cnn2-c1ccccc1	.	16µM
O=C(CSc1oc(-c2ccccc2)nc1S(=O)(=O)c1ccc(Br)cc1)c1ccccc1	.	13µM
COC(=O)c1c(-n2c(C)cc(C=O)c2C)sc2c1CCCC2	.	7.9µM
COC(=O)Cn1c(=O)c2c(nc3n2CCN3c2ccc(F)cc2)n(C)c1=O	.	.
COc1ccc(-c2cc(-c3cccs3)c(C#N)c(SCC(=O)NCc3ccco3)n2)cc1	.	7.9µM
COc1ccc(S(=O)(=O)c2c(Nc3ccc(F)cc3)sc(C(=O)c3ccc4c(c3)OCO4)c2N)cc1	.	?
SMILES	Cruzain inh Det	Cruzain inh noDet
CC(=O)c1cccc(NC(=O)c2cc(-c3ccc(C)cc3)on2)c1	.	25.1µM
COc1ccc(C(=O)/C=C/c2ccccc2)cc1	.	.
CC(C)c1ccc(C2Sc3ccccc3NC3=C2C(=O)c2ccccc23)cc1 (configuration not stated)	.	10µM
COc1ccc(NC(=O)C2(c3ccc(NC(=O)c4ccc(OC)c(OC)c4)cc3)CCCC2)cc1	.	.
CSc1ccc(/C=N/NC(=O)COc2ccc(Br)cc2Cl)cc1	.	25µM
O=C(Nc1nnc(CCc2ccccc2)s1)c1cccs1	.	?
CCOC(=O)N1CCN(C(=O)CS(=O)(=O)c2cn(Cc3ccccc3Cl)c3ccccc23)CC1	.	?
CN1C(=O)/C(=C/c2cc(N=Nc3ccccc3)ccc2O)SC1=S	.	16µM
COc1ccc(C2=CSC3=C(C(=O)c4cccc(S(=O)(=O)N(C)C)c4)CCN23)cc1	.	25.1µM
Oc1ccc2ccccc2c1/C=N/Nc1nnc(-c2ncc[nH]2)c2ccccc12	.	25µM
